Values without a mark were called inactive. Active and inactive are the calls of the source. The call rests on the fitted dose curve.

Data on 40 compounds can be found in PubChem BioAssay (Tox21).
On the % scale 0 is the no-effect control and ±100 the full control effect.

The assay can be described thus: G protein-coupled receptor (GPCR) small molecule agonists, calcium flux assay: HEK293 wild type cell line counter screen (AID 1920065). As to conditions: HEK293 WT calcium flux, fluorescence, agonist mode; series mostly up to 57.6 µM. An excerpt:
U.S. Tox21 Program National Center for Advancing Translational Sciences [NCATS] Division of Preclinical Innovation [DPI] U.S. Environmental Protection Agency [EPA] National Institutes of Environmental Health Sciences [NIEHS] National Toxicology Program [NTP] U.S. Food and Drug Administration [FDA] Assay overview: The increased intracellular calcium release that occurred upon G protein-coupled receptor (GPCR) activation led to the frequent use of calcium flux assays to detect GPCR activation. For the purpose of studying and screening compounds that may activate GPCR, receptor-overexpressing models were typically generated using Hek293 wild-type (WT) cells. In order to eliminate the compounds that may have induced calcium release for non-specific activation, a counter-assay utilizing calcium flux on Hek293 WT cells was performed. The data were formulated in order to serve as a control for any calcium flux detection utilizing Hek293 cells with either GPCR overexpression or gene modification. The procurement of Hek293 WT cells from ATCC. Fluorescence intensity can be utilized to determine the activation of the compound in a calcium flux assay. As a counter control, this cell line was utilized to screen the Tox21 10K compound library.
Assay Protocol Summary: Hek293 cells were dispensed at 1500cells/4uL/well in 1536-well black wall/clear bottom plates using a multidrop dispenser. After the assay plates were incubated at a 37 C/5% CO2 incubator for 18 hours, 4 uL of Calcium Dye Solution was added to each well. The plates were incubated at 37 C for 1 hour. For agonist mode, 23 nL of compounds dissolved in DMSO, positive control (ATP) or DMSO only was transferred to the assay plate by a pin tool station. The fluorescence intensity in the plates was measured using FDSS 7000EX kinetic plate reader with a filter set of Ex/Em=480/540 for 3 min at 1 sec intervals. Each test compound was measured at 15 concentrations and in triplicates.
Take `O=C(CS)Nc1ccccc1`: the outcome was inactive.

`CCCCCCCCc1ccc(S(=O)(=O)O)cc1`: the result was inactive.

Consider `Clc1nc(C(Cl)(Cl)Cl)c(Cl)c(Cl)c1Cl`, for which the result was inactive.

Turning to `O=C(Cn1ccnc1[N+](=O)[O-])NCCO`, the outcome was inactive.

Take `C[C@@H]1C[C@H]2[C@@H]3CCC4=CC(=O)C=C[C@]4(C)[C@@]3(F)[C@@H](O)C[C@]2(C)[C@@]1(O)C(=O)COP(=O)(O)O`: the outcome was inactive.

`O=C(O)C(Cc1cc(I)c(O)c(I)c1)c1ccccc1` (stereo not given): the outcome was inactive.

Take `COC(=O)CS`: the outcome was inactive.

Take `CCc1nccnc1C`: the outcome was inactive.

For `CCCCC(CC)(CO)CO`, the outcome was inactive.

For the compound `C[C@H](O)C(=O)Nc1c(I)c(C(=O)NC(CO)CO)c(I)c(C(=O)NC(CO)CO)c1I`, the result was inactive.

For the compound `Cc1ccccc1C(=O)Nc1ccc(C(=O)N2CCCC(N(C)C)c3ccccc32)cc1` (stereo not given), the result was inactive.

As to `COc1cc2c(cc1OC)-c1cc3ccc(OC)c(OC)c3c[n+]1CC2`, the outcome was inactive.

With `CCCCC(CC)COC(=O)CCCCCCCCC(=O)OCC(CC)CCCC` (stereo not given), the result was inactive.

Take `Cc1cc(C(C)(C)C)cc(C)c1CC1=NCCN1`: the outcome was inactive.

For `S=C(SSSSSSC(=S)N1CCCCC1)N1CCCCC1`, the activation is 0.115% [at 11.8 µM].

In the case of `CC(C)C[P+](C)(CC(C)C)CC(C)C`, the result was inactive.

As to `Cc1c(C)c([N+](=O)[O-])c(C(C)(C)C)c([N+](=O)[O-])c1C`, the result was inactive.

Turning to `N#CCC(=O)NN`, the outcome was inactive.

`OC[C@@H](O)C(O)[C@@H](O)CO` (stereo not given in full): the outcome was inactive.

For `COc1cc(O)cc(O)c1`, the outcome was inactive.

As for `CCCCCCCCCC[N+](C)(C)[O-]`, the outcome was inactive.

`Nc1nc2c(ncn2COCCO)c(=O)[nH]1`: the result was inactive.

Turning to `Cc1ccc(C)c(N)c1`, the result was inactive.

With `CN=C(N)NC(=O)Nc1c(C)cccc1C`, the result was inactive.

As to `CC(=O)CC(C)C`, the outcome was inactive.

As to `CCN1CCCC1CNC(=O)c1cc(S(N)(=O)=O)ccc1OC` (stereo not given), the result was inactive.

Turning to `CCOC(=O)CC`, the outcome was inactive.

Consider `CCC(=O)CC(C)CC` (stereo not given), for which the activation was -0.478% [at 0.217 µM].

In the case of `CCCCCc1ccco1`, the outcome was inactive.

Take `N#Cc1ccc(CC(=O)c2cccc(C(F)(F)F)c2)cc1`: the outcome was inactive.

Take `C[N+](C)(C)CC(O)CC(=O)[O-]` (stereo not given): the outcome was inactive.

Turning to `CCNC(=O)C(C)OC(=O)Nc1ccccc1` (stereo not given), the result was inactive.

As to `CCOc1ccc(NC(=O)OC(C)C)cc1OCC`, the outcome was inactive.

`COC(=O)CC#N`: the outcome was inactive.

On to `CC(CCc1ccc(O)cc1)NCCc1ccc(O)c(O)c1` (stereo not given), for which the result was inactive.

Turning to `Cn1c(=O)c2c(ncn2CC(O)CO)n(C)c1=O` (stereo not given), the result was inactive.

As for `CCCCCCCC[P+](CCCCCCCC)(CCCCCCCC)CCCCCCCC`, the outcome was inactive.

Consider `Cc1c[nH]c2ccccc12`, for which the result was inactive.

Turning to `CC(C)C(=O)OCC(C)(C)C(O)C(C)C` (stereo not given), the outcome was inactive.

For the compound `CO/N=C(\C(=O)O)c1csc(NC(=O)CCl)n1`, the result was inactive.
